The source of these data is PubChem BioAssay (NCATS).

Where “and” joins values, the source holds several entries; their conditions need not be identical. Equal values may be shown once. Inconclusive results are not listed. Calls of active or inactive are those of the source. The call rests on the fitted dose curve; in most records, active means well fitted inhibition curve with a large enough effect; inconclusive means small, poorly fitted or top-dose-only effect; inactive means no such curve, though single readings can be large or run the other way.
Potency means the concentration at half of the fitted maximal effect.

For the assay, the target named is Cytochrome P450 3A4 (Homo sapiens) (UniProt P08684). The experiment in a line: qHTS Assay for Inhibitors and Substrates of Cytochrome P450 3A4 (AID 884). Further: nearly all actives have a fitted effect of over 50% in size. As to conditions: recombinant CYP3A4, Luciferin-PPXE luminescence; series mostly up to 57.1 µM. In short, it runs like this: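 Luminescent readout of luciferin produced by CYP3A4 (20 nM) dealkylation of Luciferin-PPXE, 25 uM (its KM). NADPH-driven reaction ran 60 min at RT after 10 min compound preincubation; data scaled to 57 uM ketoconazole as 100% inhibition.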
Chain of Cytochrome P450 3A4 (Homo sapiens) (P08684 whole entry, looked up): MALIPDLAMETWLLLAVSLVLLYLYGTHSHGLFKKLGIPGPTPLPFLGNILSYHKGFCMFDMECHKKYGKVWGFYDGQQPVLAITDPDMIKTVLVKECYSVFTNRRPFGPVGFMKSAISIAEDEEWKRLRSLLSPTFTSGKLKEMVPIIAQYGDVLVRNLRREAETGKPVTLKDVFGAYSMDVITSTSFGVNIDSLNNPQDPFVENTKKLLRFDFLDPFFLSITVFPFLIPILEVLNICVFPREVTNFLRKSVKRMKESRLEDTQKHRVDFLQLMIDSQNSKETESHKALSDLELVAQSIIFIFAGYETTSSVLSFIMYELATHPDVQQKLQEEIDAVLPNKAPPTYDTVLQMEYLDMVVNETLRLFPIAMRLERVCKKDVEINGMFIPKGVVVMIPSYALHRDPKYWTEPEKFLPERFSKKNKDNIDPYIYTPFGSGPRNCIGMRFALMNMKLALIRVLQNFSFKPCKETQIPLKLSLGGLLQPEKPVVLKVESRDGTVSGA
For orientation: In qHTS, concentration-response curves come from the screen itself.
For the molecule `COC(=O)[C@@H]1C[C@@H]2CC[C@@H](O)C[C@@H]2N1Cc1ccc(OC)cc1`, the Potency was 15.8 µM (active).

Consider `CC(C)(C)N1C(=O)[C@H]2[C@H]3[C@H](O)[C@H](O)C/C(=N/OC[C@@H](O)COCc4ccco4)[C@@H]3CC[C@@H]2C1=O`, for which the Potency was 5.01 µM (active). Turning to `FC(F)(F)c1ccc(CN2C[C@@H]3C(c4ccc(Cl)nc4)C4(c5cccnc5)CC3(C4)[C@H]2c2ccccc2)cc1` (stereo not given in full), the Potency is 15.8 µM (active). For `CCC1=C2CC[C@H]3C(=O)N(CC)C(=O)[C@H]3[C@H]2[C@@]2(Cc3ccccc3)C(=O)N(Cc3ccccc3)C(=O)N2C1=O`, the Potency was 3.98 µM (active). For `FC(F)(F)c1ccc(C2[C@H]3CN(Cc4cccnc4)[C@H](c4ccccc4)C34CC2(c2ccccc2)C4)cc1` (stereo not given in full), the Potency is 3.16 µM (active). Regarding `CCCNC(=O)OC[C@@H]1O[C@H](CCO/N=C(\C)CCN2CCCCc3nc(C)c(C)cc32)C=C[C@@H]1Oc1ccc(OC)cc1`, the Potency was 3.16 µM (active). In the case of `C=CC[C@@H]1C=C[C@H](O/N=C\[C@@H](C)[C@H](OCc2ccccc2)C(C)C)[C@H](CO)O1`, the Potency was 3.98 µM (active). As for `C[C@@H](c1ccccc1)N1C(=O)[C@H]2[C@H]3[C@H](O)[C@H](O)C/C(=N/OC[C@@H](O)COCc4ccco4)[C@H]3CC[C@@H]2C1=O`, the Potency is 3.98 µM (active). As for `CCC1=C(OC(=O)N(CC)CC)N2C(=O)OC(=NCC(=O)OC)[C@]2(Cc2ccccc2)[C@H]2C1=CC[C@H]1C(=O)N(CC(=O)OC)C(=O)[C@H]12`, the Potency is 5.01 µM (active). For `COC(=O)C/C=C\[C@@H](C)[C@@H](/C=N\O[C@@H](C)CN1CCCCc2nc(C)c(C)cc21)NS(=O)(=O)c1ccc(C)cc1`, the Potency was 3.98 µM (active). Turning to `Cc1ccc(S(=O)(=O)N[C@H]2COC(=O)C/C=C\[C@@H](C)[C@H](NS(=O)(=O)c3ccc(C)cc3)COC(=O)C/C=C\[C@H]2C)cc1`, the Potency was 3.16 µM (active). As for `C/C(CCN1CCCCc2nc(C)c(C)cc21)=N\OC[C@@H](O)COCc1ccco1`, the Potency is 3.98 µM (active). Consider `CC(=O)OC[C@@H]1O[C@H](C/C=N\O[C@@H](C)c2cc(-c3c(C)cc(C)cc3C)no2)C=C[C@@H]1OC(C)=O`, for which the Potency is 3.16 µM (active). Take `CCCNC(=O)OC[C@@H]1O[C@H](CCO/N=C(\C)CCN2CCCc3nc(C)c(C)cc32)C=C[C@@H]1Oc1ccc(OC)cc1`: the Potency is 3.98 µM (active). With `CCC1=C(OC(=O)N(CC)CC)N2C(=O)OC(=NCCc3c[nH]c4ccccc34)[C@]2(C)[C@H]2C1=CC[C@H]1C(=O)N(CC(=O)OC)C(=O)[C@H]12` the figure was 2 µM (active). Take `CCN1C(=O)[C@H]2[C@H]3[C@H](O)[C@H](O)C/C(=N/O[C@@H](C)c4cc(-c5c(C)cc(C)cc5C)no4)[C@@H]3CC[C@@H]2C1=O`: the Potency was 3.98 µM (active). Turning to `CCCOc1ccc(Br)cc1-c1cc(-c2ccc(Cl)cc2)[nH]c1-c1ccncc1`, the Potency is 1.26 µM (active).

For the molecule `C#CCCCO/N=C1/C[C@@H](O)[C@@H](O)[C@@H]2[C@@H]3C(=O)N([C@@H](C)c4ccccc4)C(=O)[C@H]3CC[C@@H]12`, the Potency was 3.98 µM (active). In the case of `CN1C[C@@H]2C(c3ccccc3)C3(c4cccnc4)CC2(C3)[C@H]1c1ccccc1` (stereo not given in full), the Potency is 2.51 µM (active).

As for `CO[C@@H]1COC(=O)C/C=C\[C@H](C)[C@@H](NS(=O)(=O)c2ccc(C)cc2)COC(=O)C/C=C\[C@@H]1C`, the Potency is 3.98 µM (active) and 3.16 µM (active). On to `COC(=O)c1ccc(C(NC(=O)OCc2ccccc2)/C(I)=C/[C@@H](C)C(=O)NCc2ccc(C)o2)cc1` (stereo not given in full), for which the Potency was 10 µM (active). For the molecule `Cn1c(N)c(C(=O)COC(=O)c2cc(-c3ccccc3)nc3ccccc23)c(=O)n(C)c1=O`, the Potency was 12.6 µM (active). Take `NC(N)=NCCC[C@H](NC(=O)CC1(CC(=O)N2CCN(C3c4ccccc4NC(=O)c4ccccc43)CC2)CCCC1)C(=O)NCCn1c(=O)n(-c2ccccc2)n(-c2ccccc2)c1=O` (stereo not given in full): the Potency is 12.6 µM (active).

Take `Cc1c(C(=O)NC2CCCCC2)sc2nc3ccc(N)cc3n12`: the Potency was 1.58 µM (active).

In the case of `FC(F)(F)c1ccc(C2[C@H]3CN(Cc4cccnc4)[C@H](c4ccccc4)C34CC2(c2cccnc2)C4)cc1` (stereo not given in full), the Potency is 2 µM (active). To `CCC1=C2CC[C@H]3C(=O)N(CC)C(=O)[C@H]3[C@H]2[C@@]2(Cc3ccccc3)C(=O)N(CCOC)C(=O)N2C1=O` belongs 15.8 µM (active); to `CCC1=C(OC(=O)N(CC)CC)N2C(=O)OC(=NCC(=O)OC)[C@]2(C)[C@H]2C1=CC[C@H]1C(=O)N(CC)C(=O)[C@H]12`, 6.31 µM (active); to `CCC1=C2CC[C@H]3C(=O)N(c4ccccc4)C(=O)[C@H]3[C@H]2[C@@]2(C)C(=NCC(=O)OC)OC(=O)N2C1=O`, 15.8 µM (active).

As to `C/C(CCN1CCCCc2nc(C)c(C)cc21)=N\O[C@@H](C)c1cn([C@H](CO)Cc2ccccc2)nn1`, the Potency is 3.98 µM (active) and 5.01 µM (active).

In the case of `CCC1=C(OC(=O)N(CC)CC)N2C(=O)OC(=NCC(=O)OC)[C@]2(Cc2ccccc2)[C@H]2C1=CC[C@H]1C(=O)NC(=O)[C@H]12`, the Potency is 6.31 µM (active). Turning to `COc1ccc(O[C@H]2C=C[C@@H](c3ccccc3)O[C@@H]2CO/N=C\[C@@H](C)[C@H](OCc2ccccc2)C(C)C)cc1`, the Potency was 3.98 µM (active). To `CCC1=C(OC(=O)N(CC)CC)N2C(=O)OC(=NCC3CC3)[C@]2(C)[C@H]2C1=CC[C@H]1C(=O)N(CC(=O)OC)C(=O)[C@H]12` belongs 7.94 µM (active); to `O=C1[C@H]2[C@H]3[C@H](O)[C@H](O)C/C(=N/OC[C@@H](O)COCc4ccco4)[C@H]3CC[C@@H]2C(=O)N1Cc1ccc2c(c1)OCO2`, 3.16 µM (active); to `CCC1=C(OC(=O)N(CC)CC)N2C(=O)OC(=NCCc3c[nH]c4ccccc34)[C@]2(Cc2ccccc2)[C@H]2C1=CC[C@H]1C(=O)N(c3ccccc3)C(=O)[C@H]12`, 6.31 µM (active).

Regarding `N#Cc1ccc(C23CC4(C2)[C@H](CN(Cc2cccnc2)[C@@H]4c2ccccc2)C3c2ccccc2)cc1` (stereo not given in full), the Potency was 3.98 µM (active). On to `CCc1cc(C(C)=O)c(O)cc1OCCCCCC(C)(C)c1nn[nH]n1`, for which the Potency was 10 µM (active).

Regarding `CCC1=C2CC[C@H]3C(=O)N(CC)C(=O)[C@H]3[C@H]2[C@@]2(Cc3ccccc3)C(=NCc3ccccc3)OC(=O)N2C1=O`, the Potency was 3.16 µM (active).

On to `Cn1c(N)c(C(=O)COC(=O)c2cc(-c3ccco3)nc3ccccc23)c(=O)n(Cc2ccccc2)c1=O`, for which the Potency is 10 µM (active). For `Cc1ccc(S(=O)(=O)N[C@H]2COC(=O)CC=C[C@@H](C)[C@H]3C=C[C@H](O)[C@@H](COC(=O)CC=C[C@H]2C)O3)cc1`, the Potency was 3.16 µM (active).

Consider `C/C(CCN1CCCCc2nc(C)c(C)cc21)=N\O[C@@H](C)c1cc(-c2c(C)cc(C)cc2C)no1`, for which the Potency was 3.98 µM (active).
